# Screening data from PubChem BioAssay.
# DT40 TDP1 CPT – qHTS for Inhibitors of human tyrosyl-DNA phosphodiesterase 1 (TDP1): qHTS in cells in presence of CPT; chicken DT40 Tdp1-/-;hTDP1 cells + 20 nM CPT, ATP luminescence, 48 h; Potency, µM (series often up to 46.2 µM), for inactives: at the highest dose activity change, negative = growth inhibition, usual class: inhibitors; actives 12% (n = 420,000); note: potency is the fitted concentration of half-maximal effect; nearly all actives have a fitted effect of over 55% in size
#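 Chicken DT40 Tdp1-/- cells stably complemented with human TDP1 were seeded at 400 cells/well in medium containing 20 nM camptothecin, exposed to pin-transferred compounds, and grown at 37 °C for at least 48 hr. Viability was read as ATP luminescence.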
# TDP1 block – qHTS Assay for Inhibitors of Tyrosyl-DNA Phosphodiesterase (TDP1); Tyrosyl-DNA phosphodiesterase 1 (Homo sapiens), Q9NUW8; Potency, µM (titrated, usually from 130 µM), for the others: top-dose activity change, negative = inhibition, actives largely listed as inhibitors; actives 0.28% (n = 350,000); recombinant TDP1, AlphaScreen DNA substrate cleavage; AID 485290, 2010; note: potency is the fitted concentration of half-maximal effect; nearly all actives have a fitted effect of over 40% in size
#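 Compounds were preincubated with Tdp1 (1 nM final) for 15 min at room temperature before substrate (15 nM final) started a 5 min reaction; beads (10 ug/ml final) were then added for 10 min before AlphaScreen detection.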
# CtBP-E1A inh – qHTS Assay for Inhibitors of the CtBP/E1A Interaction | CtBP / adenovirus E1A interaction (AlphaScreen) | AlphaScreen GST-E1A/His-CtBP binding, 1536-well; hits give low values | activity change, % (concentration not given with the values) | actives 0.49% (n = 340,000) | AID 651724, 2012; in the data active = activity change below about -65%; inconclusive = mostly about -30% to -63%
#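 Homogeneous bead-based format: GST-tagged E1A captured on glutathione donor beads, His-tagged CtBP on nickel acceptor beads; compounds precede bead addition by 2 h at 37 °C.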
# TDP1 cell noCPT – qHTS for Inhibitors of human tyrosyl-DNA phosphodiesterase 1 (TDP1): qHTS in cells in absence of CPT | Potency, µM (doses to about 46.2 µM), without a hit: at the top dose activity change, negative = growth inhibition, most hits filed as inhibitors | actives 15% (n = 420,000) | DT40 Tdp1-/- hTDP1 cells, no CPT, ATP luminescence, 48 h; note: potency is the fitted concentration of half-maximal effect; nearly all actives have a fitted effect of over 55% in size
#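 Stably hTDP1-transfected Tdp1-null chicken DT40 cells were treated with library compounds minus camptothecin and grown for at least 48 hr at 37 °C, after which cellular ATP was quantified by luminescence.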
# Six1-Eya2 blk – qHTS Assay for Inhibitors of the Six1/Eya2 Interaction; AlphaScreen GST-Six1/His-Eya2 binding, biochemical; hits give low values; activity change, % (test concentration not listed); actives 0.56% (n = 360,000); AID 651725, 2012; in the data active = activity change below about -65%; inconclusive = mostly about -30% to -63%
#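 GST-Six1 + His-Eya2 (5X stock: 250/500 nM); Tris pH 8.0, 300 mM NaCl, 0.05% BSA, 0.02% Tween 20; GSH donor/Ni acceptor beads; 1 h 37 °C dark; AlphaScreen readout.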
# IL-1B inflam inh – qHTS for Inhibitors of Inflammasome Signaling: IL-1-beta AlphaLISA Primary Screen. THP-1 LPS/ATP IL-1B secretion, AlphaLISA, 16 h; hits give low values. activity change, % at 57.5 µM. actives 4.7% (n = 360,000); in the data active = activity change below about -50%; inconclusive = mostly about -30% to -49%
#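 THP-1 cells pretreated 1 hr with compounds (up to 57.5 uM final), then stimulated with LPS (250 ng/mL final) plus ATP (1.25 mM final); secreted IL-1B measured by AlphaLISA after 16 hr, decreased signal indicating inhibition.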
# The depositor's hits bear a star; ? = inconclusive; nt = no result given. Compounds with a hit are over-represented: about 18% of the library has one in this group of screens. Unless noted, calls come from the whole dose curve; as a rule, active = well fitted curve in the direction sought with a large enough effect; inconclusive = small, poorly fitted or top-dose-only effect, or another doubt; inactive = no such curve, though single readings can be large; an effect the other way counts as inactive or inconclusive. % is set by controls: 0 for no effect and ±100 for the full control effect.
SMILES,DT40 TDP1 CPT,TDP1 block,CtBP-E1A inh,TDP1 cell noCPT,Six1-Eya2 blk,IL-1B inflam inh
CC(C)Oc1ccc(C(=O)Nc2cc(S(=O)(=O)N3CCOCC3)ccc2N2CCOCC2)cc1,?,-3%,9,21µM*,2,-7
CCOc1ccc(N/N=C(/C#N)C(N)=O)cc1,-22%,6%,-11,-12%,-14,-2
Cc1nc(Nc2ccc(F)cc2)[nH]c(=O)c1CCC(C)C,?,2%,7,?,-2,-8
COc1ccc(S(=O)(=O)N2CCCCC2)cc1NC(=O)Cc1c[nH]c2ccccc12,?,3%,-10,15µM*,-9,-7
Cc1ccc(NC(=S)NNC(=O)c2ccc(N3CCOCC3)c([N+](=O)[O-])c2)cc1Cl,1%,-3%,-14,-12%,-18,-16
CCC(=O)N1CCN(c2ccc(Cl)cc2NC(=O)c2ccc(N3CCCC3)c([N+](=O)[O-])c2)CC1,?,4%,-7,?,-8,-51*
Cc1ccc[n+](-c2nc([O-])sc2/C=N/Nc2ccc([N+](=O)[O-])cc2)c1,?,nt,3,-19%,2,21
COC(=O)[C@]1(Cc2ccccc2)N[C@H](CN(C)C(=O)COc2ccccc2)[C@@H]2C(=O)N(Cc3ccccc3)C(=O)[C@@H]21,21µM*,1%,0,?,-2,0
COc1ccccc1N1CCN(C(=O)c2ccc(-c3ccccc3)cc2)CC1,?,nt,nt,13µM*,-5,-14
O=C(CSc1ccc2ccccc2c1)N1CCN(c2ccc(O)cc2)CC1,13µM*,11%,-11,12µM*,1,25
Fc1ccc(/C=N/Nc2cc(N3CCOCC3)ncn2)cc1,-25%,2%,-17,-10%,-15,-27
O=C1NNC(c2ccccc2)=N/C1=C\c1ccco1,-27%,9%,-8,?,-14,-6
COc1ccc(NC(=S)N2CCC(C(=O)c3ccc(C)cc3)CC2)c(OC)c1,13µM*,5%,-15,9.2µM*,-4,-22
Cc1ccc(CSc2oc(-c3ccco3)nc2S(=O)(=O)c2ccc(Cl)cc2)cc1,?,-3%,nt,?,nt,nt
COCCNC(=O)CN(Cc1ccc2c(c1)OCO2)C(=O)CCC(=O)Nc1nccs1,18µM*,1%,-1,18µM*,1,30
COc1ccc(C(C)=O)cc1CN1C(=O)NC2(CCCCC2)C1=O,0%,3%,9,?,4,-6
CCNC(=O)CC1SC(=Nc2ccc(Cl)cc2)N(CC)C1=O (stereo unspecified),?,-3%,nt,21µM*,-2,-1
O=C(Nc1ccc(Cl)cc1)C1CCCN(S(=O)(=O)c2ccc3[nH]c(=O)ccc3c2)C1 (stereo unspecified),?,3%,nt,-20%,nt,nt
Cc1cc(C=O)c(C)n1-c1ccc(Oc2ccc([N+](=O)[O-])cn2)cc1,-11%,11%,-6,-7%,2,7
CNC(=O)COC(=O)c1ccccc1C(=O)c1ccc(Cl)c([N+](=O)[O-])c1,?,6%,nt,?,0,-107*
CN(C)C=Nc1ncc2c3ccccc3n(CCN(C)C)c2c1C#N,21µM*,3%,-7,23µM*,1,-77*
Cc1ccccc1N=C1Nc2ccccc2N[C@]12C[C@H]1CCCC(=O)N3CC[C@@H](C2)[C@@H]13,8%,nt,nt,-24%,nt,nt
CCOc1cc(/C=C/c2nc3cc(C)c(C)cc3s2)ccc1OCC(=O)N1CCOCC1,?,-3%,13,?,8,10
CCOC(=O)C(Cc1ccc(NC(=O)/C(=C/c2ccc(OC(C)=O)cc2)NC(C)=O)cc1)N1C(=O)c2ccccc2C1=O (stereo unspecified),?,6%,-2,?,-7,0
